According to the supplement of paper PMC11732987, “Enantioselective OTUD7B fragment discovery through chemoproteomics screening and high-throughput optimisation” (Communications Chemistry, 2025):
A number with no mark means an inactive call.

How the values were obtained:
Test in all cases: log2 ratio of Biotin-Ahx-Ub-VS probe labelling (compound/DMSO); higher = less target engagement, active = hit call of the paper (q ≤ 0.05, log2 ratio ≤ -1)
Details in all cases: treatment time: 3 h
[1] = compound: CN(Cc1cccc(Br)c1)C(=O)CCl
Outline: (§1)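 Compound at 50 or 200 µM, or DMSO, was applied for 3 h in triplicate to HEK293T lysate (495 µg per sample, Tris/CHAPS/IGEPAL buffer with protease inhibitors), after which Biotin-Ahx-Ub-VS was added at 0.5 µM final for 1 h. The labelled DUBs were pulled down with NeutrAvidin, digested with LysC and trypsin, and run by diaPASEF LC-MS/MS. Ratios are averaged base-two logs of compound over DMSO from median-normalised label-free quantities by unpaired t-test, counting only proteins with at least 2 unique peptides.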

[2] = compound: CN(Cc1cccc(OCc2ccccc2C)c1)C(=O)CCl
Outline: as §1

[3] = compound: CN(Cc1ccccc1)C(=O)CCl
Outline: as §1

[4] = compound: COc1ccc(CN(C)C(=O)CCl)cc1
Outline: as §1

[5] = compound: COc1cccc(CN(CCCc2ccccc2)C(=O)CCl)c1
Outline: as §1

[6] = compound: ClCC(=O)N1CCc2cc(Cl)c(Cl)cc2C1
Outline: as §1

[7] = compound: ClCC(=O)N1CCc2nc(ncc2C1)-c1ccccc1
Outline: as §1

[8] = compound: ClCC(=O)N1CCc2nocc2C1
Outline: as §1

[9] = compound: ClCC(=O)N1CCc2scc(Br)c2C1
Outline: as §1

[10] = compound: ClCC(=O)NC(C1CCCC1)c1cccs1
Outline: as §1

[11] = compound: ClCC(=O)NC1CCCc2ccccc12
Outline: as §1

[12] = compound: ClCC(=O)NC1CCOc2ccc(Cl)cc12
Outline: as §1

[13] = compound: ClCC(=O)NC1CCSc2ccccc12
Outline: as §1

[14] = compound: ClCC(=O)N[C@H]1CCCc2ccccc12
Outline: as §1

[15] = compound: Fc1ccc(N2CCN(c3nc4c(CN(C(CCl)=O)CC4)cn3)CC2)cc1.Cl.Cl
Outline: as §1

UniProt O00487, sequence (O00487 whole entry): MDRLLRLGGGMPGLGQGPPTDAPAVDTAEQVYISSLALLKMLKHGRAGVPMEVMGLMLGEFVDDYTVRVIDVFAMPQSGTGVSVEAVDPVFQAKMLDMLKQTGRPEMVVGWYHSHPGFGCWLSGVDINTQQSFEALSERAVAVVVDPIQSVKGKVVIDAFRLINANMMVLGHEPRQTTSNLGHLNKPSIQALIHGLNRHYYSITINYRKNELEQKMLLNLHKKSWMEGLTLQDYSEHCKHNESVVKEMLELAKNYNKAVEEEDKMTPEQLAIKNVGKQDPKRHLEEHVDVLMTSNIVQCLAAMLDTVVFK
UniProt P54578, sequence (P54578 whole entry): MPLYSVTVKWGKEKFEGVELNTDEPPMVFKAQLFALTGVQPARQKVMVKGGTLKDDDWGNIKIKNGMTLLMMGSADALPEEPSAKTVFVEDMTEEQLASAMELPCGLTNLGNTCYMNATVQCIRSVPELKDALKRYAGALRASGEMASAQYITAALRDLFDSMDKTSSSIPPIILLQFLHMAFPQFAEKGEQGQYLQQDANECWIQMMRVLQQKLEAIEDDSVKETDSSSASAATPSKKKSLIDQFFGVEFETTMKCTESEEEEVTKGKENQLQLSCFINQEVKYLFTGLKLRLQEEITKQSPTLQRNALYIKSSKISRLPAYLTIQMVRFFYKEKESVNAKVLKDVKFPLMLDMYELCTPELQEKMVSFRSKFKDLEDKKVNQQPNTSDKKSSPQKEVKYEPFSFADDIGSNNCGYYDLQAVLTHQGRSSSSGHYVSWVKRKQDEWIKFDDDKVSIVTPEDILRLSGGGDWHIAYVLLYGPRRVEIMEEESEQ
UniProt Q01804, sequence (Q01804 whole entry): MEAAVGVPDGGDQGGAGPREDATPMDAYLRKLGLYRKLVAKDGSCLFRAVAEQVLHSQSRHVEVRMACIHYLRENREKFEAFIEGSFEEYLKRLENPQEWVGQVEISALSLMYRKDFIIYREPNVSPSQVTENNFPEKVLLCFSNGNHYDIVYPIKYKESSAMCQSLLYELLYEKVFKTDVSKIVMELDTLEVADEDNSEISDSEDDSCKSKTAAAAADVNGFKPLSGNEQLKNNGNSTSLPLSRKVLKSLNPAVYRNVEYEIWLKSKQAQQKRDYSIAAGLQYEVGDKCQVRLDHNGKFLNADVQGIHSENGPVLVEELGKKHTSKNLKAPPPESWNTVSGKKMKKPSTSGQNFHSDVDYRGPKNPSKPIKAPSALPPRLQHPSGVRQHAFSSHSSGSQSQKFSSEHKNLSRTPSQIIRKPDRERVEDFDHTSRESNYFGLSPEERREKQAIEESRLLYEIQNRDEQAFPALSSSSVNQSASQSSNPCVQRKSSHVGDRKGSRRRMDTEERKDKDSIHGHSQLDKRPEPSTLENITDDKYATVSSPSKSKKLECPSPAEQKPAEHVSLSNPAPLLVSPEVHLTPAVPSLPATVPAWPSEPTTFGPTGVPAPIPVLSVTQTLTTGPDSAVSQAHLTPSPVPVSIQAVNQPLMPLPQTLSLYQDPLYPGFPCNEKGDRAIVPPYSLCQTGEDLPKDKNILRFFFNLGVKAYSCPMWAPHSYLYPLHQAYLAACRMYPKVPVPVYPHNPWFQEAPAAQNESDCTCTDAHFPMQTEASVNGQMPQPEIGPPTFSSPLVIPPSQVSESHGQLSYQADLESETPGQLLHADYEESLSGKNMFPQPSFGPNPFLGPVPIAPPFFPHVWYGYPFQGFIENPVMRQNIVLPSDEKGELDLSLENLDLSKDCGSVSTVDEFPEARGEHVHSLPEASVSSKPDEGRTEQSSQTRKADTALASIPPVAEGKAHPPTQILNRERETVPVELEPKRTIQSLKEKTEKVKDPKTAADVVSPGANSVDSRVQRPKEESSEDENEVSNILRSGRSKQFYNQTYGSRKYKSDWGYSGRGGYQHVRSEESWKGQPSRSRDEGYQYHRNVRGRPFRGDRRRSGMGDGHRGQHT

Target	log2 ratio of Biotin-Ahx-Ub-VS probe labelling ([1]; compound concentration: 50uM)	log2 ratio of Biotin-Ahx-Ub-VS probe labelling ([1]; compound concentration: 200uM)	log2 ratio of Biotin-Ahx-Ub-VS probe labelling ([2]; compound concentration: 50uM)	log2 ratio of Biotin-Ahx-Ub-VS probe labelling ([2]; compound concentration: 200uM)	log2 ratio of Biotin-Ahx-Ub-VS probe labelling ([3]; compound concentration: 50uM)	log2 ratio of Biotin-Ahx-Ub-VS probe labelling ([3]; compound concentration: 200uM)	log2 ratio of Biotin-Ahx-Ub-VS probe labelling ([4]; compound concentration: 50uM)	log2 ratio of Biotin-Ahx-Ub-VS probe labelling ([4]; compound concentration: 200uM)	log2 ratio of Biotin-Ahx-Ub-VS probe labelling ([5]; compound concentration: 50uM)	log2 ratio of Biotin-Ahx-Ub-VS probe labelling ([5]; compound concentration: 200uM)	log2 ratio of Biotin-Ahx-Ub-VS probe labelling ([6]; compound concentration: 50uM)	log2 ratio of Biotin-Ahx-Ub-VS probe labelling ([6]; compound concentration: 200uM)	log2 ratio of Biotin-Ahx-Ub-VS probe labelling ([7]; compound concentration: 50uM)	log2 ratio of Biotin-Ahx-Ub-VS probe labelling ([7]; compound concentration: 200uM)	log2 ratio of Biotin-Ahx-Ub-VS probe labelling ([8]; compound concentration: 50uM)	log2 ratio of Biotin-Ahx-Ub-VS probe labelling ([8]; compound concentration: 200uM)	log2 ratio of Biotin-Ahx-Ub-VS probe labelling ([9]; compound concentration: 50uM)	log2 ratio of Biotin-Ahx-Ub-VS probe labelling ([9]; compound concentration: 200uM)	log2 ratio of Biotin-Ahx-Ub-VS probe labelling ([10]; compound concentration: 50uM)	log2 ratio of Biotin-Ahx-Ub-VS probe labelling ([10]; compound concentration: 200uM)	log2 ratio of Biotin-Ahx-Ub-VS probe labelling ([11]; compound concentration: 50uM)	log2 ratio of Biotin-Ahx-Ub-VS probe labelling ([11]; compound concentration: 200uM)	log2 ratio of Biotin-Ahx-Ub-VS probe labelling ([12]; compound concentration: 50uM)	log2 ratio of Biotin-Ahx-Ub-VS probe labelling ([12]; compound concentration: 200uM)	log2 ratio of Biotin-Ahx-Ub-VS probe labelling ([13]; compound concentration: 50uM)	log2 ratio of Biotin-Ahx-Ub-VS probe labelling ([13]; compound concentration: 200uM)	log2 ratio of Biotin-Ahx-Ub-VS probe labelling ([14]; compound concentration: 50uM)	log2 ratio of Biotin-Ahx-Ub-VS probe labelling ([14]; compound concentration: 200uM)	log2 ratio of Biotin-Ahx-Ub-VS probe labelling ([15]; compound concentration: 50uM)	log2 ratio of Biotin-Ahx-Ub-VS probe labelling ([15]; compound concentration: 200uM)
OTUD4 (UniProt Q01804)	-0.0958	-0.146	-0.447	-0.51	-0.294	-0.346	-0.216	-0.205	-0.174	-0.415	0.000974	-0.823	0.0593	-0.446	-0.424	-0.874	-0.0278	-0.809	-0.284	-0.721	-1.22 (active)	-1.53 (active)	-0.449	-1.11 (active)	-1.2 (active)	-1.84 (active)	-1.48 (active)	-1.79 (active)	-0.0534	-0.739
USP14 (UniProt P54578)	-0.191	-0.555	-0.544	-0.62	-0.14	0.0709	-0.127	-0.0256	-0.187	-0.626	-0.137	-0.35	0.0498	0.0841	-0.186	-0.17	-0.438	-1 (active)	-0.115	-0.1	-0.364	0.154	-0.397	-0.0189	-0.186	-0.179	0.115	-0.537	0.108	-0.424
UniProt O00487	-0.27	-0.709	-0.154	-0.202	-0.0192	0.243	-0.0826	-0.0205	0.102	0.0842	-0.325	-0.335	-0.128	0.13	-0.239	-0.187	-0.175	-0.724	-0.101	-0.0832	-0.451	-0.117	-0.207	0.0311	0.124	-0.15	-0.0195	-0.0757	0.285	0.135
